For four compounds, inhibition results are on record in ChEMBL document CHEMBL1961873, “Compounds: GSK PKIS; Assays: Nanosyn kinase panel” (2012).

Test [1] addresses High affinity nerve growth factor receptor (Homo sapiens) (UniProt P04629). The note with it: at 1 µM.
Test [2] deals with BDNF/NT-3 growth factors receptor (Homo sapiens) (UniProt Q16620). Particulars: at 0.1 µM.
Test [3] shares this target. The note with it: at 1 µM.
Test [4] concerns the target NT-3 growth factor receptor (Homo sapiens) (UniProt Q16288). Particulars: at 0.1 µM.
For test [5] the target is unchanged. Particulars: at 1 µM.
Test [6] addresses T1, Tyrosine-protein kinase TXK (Homo sapiens) (UniProt P42681).
T1 sequence (whole entry): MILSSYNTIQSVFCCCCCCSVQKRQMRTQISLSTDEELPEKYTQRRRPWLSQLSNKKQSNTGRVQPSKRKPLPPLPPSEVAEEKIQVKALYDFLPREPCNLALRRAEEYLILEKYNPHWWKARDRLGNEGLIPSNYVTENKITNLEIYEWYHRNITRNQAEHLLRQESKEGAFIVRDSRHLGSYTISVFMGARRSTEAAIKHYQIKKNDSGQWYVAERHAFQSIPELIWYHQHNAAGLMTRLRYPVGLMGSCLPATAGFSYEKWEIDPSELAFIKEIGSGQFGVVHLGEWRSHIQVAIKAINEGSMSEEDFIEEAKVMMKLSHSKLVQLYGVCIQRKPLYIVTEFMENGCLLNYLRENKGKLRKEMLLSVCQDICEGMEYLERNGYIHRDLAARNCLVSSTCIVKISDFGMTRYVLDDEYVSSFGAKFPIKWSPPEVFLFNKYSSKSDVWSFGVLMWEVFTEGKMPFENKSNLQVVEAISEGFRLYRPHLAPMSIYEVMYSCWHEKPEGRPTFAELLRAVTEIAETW
Particulars: at 0.1 µM.

The target in test [7] is T1, Tyrosine-protein kinase TXK (Homo sapiens). Particulars: at 1 µM.
Test [8] addresses Non-receptor tyrosine-protein kinase TYK2 (Homo sapiens) (UniProt P29597). Particulars: at 0.1 µM.
For test [9], the target named is T2, Dual specificity protein kinase TTK (Homo sapiens) (UniProt P33981).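 Note: reported figures are mean TTK inhibition at 1 µM.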
T2 sequence (whole entry): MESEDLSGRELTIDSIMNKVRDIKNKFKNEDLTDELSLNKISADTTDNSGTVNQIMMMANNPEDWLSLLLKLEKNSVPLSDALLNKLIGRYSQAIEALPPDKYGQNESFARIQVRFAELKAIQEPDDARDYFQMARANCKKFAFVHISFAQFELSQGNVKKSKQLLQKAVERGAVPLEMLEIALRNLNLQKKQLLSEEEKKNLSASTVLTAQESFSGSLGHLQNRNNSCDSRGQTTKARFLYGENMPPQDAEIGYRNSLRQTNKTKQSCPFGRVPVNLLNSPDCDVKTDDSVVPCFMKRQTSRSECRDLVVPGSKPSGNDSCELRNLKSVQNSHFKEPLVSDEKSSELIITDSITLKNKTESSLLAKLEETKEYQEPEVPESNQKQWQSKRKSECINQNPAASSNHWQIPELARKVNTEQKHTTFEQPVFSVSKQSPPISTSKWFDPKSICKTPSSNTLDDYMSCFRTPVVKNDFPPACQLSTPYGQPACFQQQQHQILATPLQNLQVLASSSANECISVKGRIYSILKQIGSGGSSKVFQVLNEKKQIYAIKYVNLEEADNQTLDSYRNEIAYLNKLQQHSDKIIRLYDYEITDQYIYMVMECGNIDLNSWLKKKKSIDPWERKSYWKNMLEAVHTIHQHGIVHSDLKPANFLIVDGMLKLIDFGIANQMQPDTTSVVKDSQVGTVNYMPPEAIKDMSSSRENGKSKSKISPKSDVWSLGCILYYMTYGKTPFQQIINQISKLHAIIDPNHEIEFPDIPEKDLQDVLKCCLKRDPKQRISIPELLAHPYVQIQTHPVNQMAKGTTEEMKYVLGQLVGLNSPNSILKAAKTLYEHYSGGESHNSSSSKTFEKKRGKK
Particulars: at 1 µM.

Test [10] addresses T3, Aurora kinase A (Homo sapiens) (UniProt O14965).
T3 sequence (whole entry): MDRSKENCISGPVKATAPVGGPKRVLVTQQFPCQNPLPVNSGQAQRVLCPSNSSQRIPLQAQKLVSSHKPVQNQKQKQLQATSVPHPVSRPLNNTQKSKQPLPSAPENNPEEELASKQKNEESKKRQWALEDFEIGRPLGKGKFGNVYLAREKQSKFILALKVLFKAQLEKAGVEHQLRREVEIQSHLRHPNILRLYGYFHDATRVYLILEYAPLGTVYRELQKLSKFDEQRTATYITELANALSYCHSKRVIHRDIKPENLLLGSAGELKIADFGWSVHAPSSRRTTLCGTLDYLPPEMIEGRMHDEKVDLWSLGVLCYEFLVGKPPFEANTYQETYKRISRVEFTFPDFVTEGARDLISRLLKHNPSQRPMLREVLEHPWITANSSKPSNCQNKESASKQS
Particulars: at 0.1 µM.

The target in test [11] is T3, Aurora kinase A (Homo sapiens). The note with it: at 1 µM.
The target of test [12] is Aurora kinase B (Homo sapiens) (UniProt Q96GD4). The note with it: at 0.1 µM.
Aurora kinase B (Homo sapiens), sequence (Q96GD4 whole entry): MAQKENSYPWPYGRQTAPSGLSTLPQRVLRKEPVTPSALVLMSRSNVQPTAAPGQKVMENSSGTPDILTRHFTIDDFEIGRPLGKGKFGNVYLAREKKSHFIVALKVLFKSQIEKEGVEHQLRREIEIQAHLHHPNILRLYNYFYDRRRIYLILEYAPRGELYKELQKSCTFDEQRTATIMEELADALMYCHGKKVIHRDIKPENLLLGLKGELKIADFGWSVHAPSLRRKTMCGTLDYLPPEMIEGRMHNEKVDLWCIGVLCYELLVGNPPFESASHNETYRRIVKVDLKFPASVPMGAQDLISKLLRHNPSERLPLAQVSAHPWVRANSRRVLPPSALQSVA
Test [13] shares this target. The note with it: at 1 µM.
In test [14] the target is T4, Aurora kinase C (Homo sapiens) (UniProt Q9UQB9).
T4 sequence (whole entry): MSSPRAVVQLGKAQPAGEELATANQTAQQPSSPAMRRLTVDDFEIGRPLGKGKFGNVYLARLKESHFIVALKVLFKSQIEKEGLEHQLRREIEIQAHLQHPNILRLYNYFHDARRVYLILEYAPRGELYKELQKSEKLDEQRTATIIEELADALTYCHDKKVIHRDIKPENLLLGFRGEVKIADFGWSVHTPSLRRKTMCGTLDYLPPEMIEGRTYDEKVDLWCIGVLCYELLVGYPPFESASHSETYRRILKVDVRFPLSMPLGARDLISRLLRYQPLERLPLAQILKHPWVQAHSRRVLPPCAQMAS
The note with it: at 0.1 µM.

The target in test [15] is T4, Aurora kinase C (Homo sapiens). Particulars: at 1 µM.
The target in test [16] is Serine/threonine-protein kinase 10 (Homo sapiens) (UniProt O94804). The note with it: at 0.1 µM.
Serine/threonine-protein kinase 10 (Homo sapiens), sequence (O94804 whole entry, looked up): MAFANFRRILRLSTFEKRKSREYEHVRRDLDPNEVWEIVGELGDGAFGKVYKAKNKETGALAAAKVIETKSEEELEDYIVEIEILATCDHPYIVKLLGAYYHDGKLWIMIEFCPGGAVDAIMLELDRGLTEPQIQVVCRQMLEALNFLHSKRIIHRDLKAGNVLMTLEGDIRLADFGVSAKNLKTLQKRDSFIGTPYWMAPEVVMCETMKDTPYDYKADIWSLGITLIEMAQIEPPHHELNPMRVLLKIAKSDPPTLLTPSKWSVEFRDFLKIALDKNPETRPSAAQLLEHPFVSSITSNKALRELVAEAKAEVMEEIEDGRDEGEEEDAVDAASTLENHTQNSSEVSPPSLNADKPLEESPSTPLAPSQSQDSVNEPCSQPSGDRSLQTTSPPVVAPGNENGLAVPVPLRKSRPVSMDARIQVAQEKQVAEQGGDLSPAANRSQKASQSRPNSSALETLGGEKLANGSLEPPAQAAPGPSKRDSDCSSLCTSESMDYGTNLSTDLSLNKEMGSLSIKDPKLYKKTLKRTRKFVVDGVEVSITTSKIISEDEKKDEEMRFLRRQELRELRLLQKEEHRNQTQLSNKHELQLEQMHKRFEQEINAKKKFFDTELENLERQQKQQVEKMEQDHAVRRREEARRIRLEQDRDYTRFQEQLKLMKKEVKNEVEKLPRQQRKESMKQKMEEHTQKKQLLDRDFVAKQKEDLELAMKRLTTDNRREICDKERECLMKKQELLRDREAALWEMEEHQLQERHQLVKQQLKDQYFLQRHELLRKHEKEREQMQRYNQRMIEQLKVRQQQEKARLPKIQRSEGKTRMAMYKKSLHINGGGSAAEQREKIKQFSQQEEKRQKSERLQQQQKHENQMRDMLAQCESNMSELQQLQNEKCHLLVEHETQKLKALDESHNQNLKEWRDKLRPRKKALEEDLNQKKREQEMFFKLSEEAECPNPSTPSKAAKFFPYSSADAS
The target is the same in test [17]. The note with it: at 1 µM.
The target in test [18] is T5, Mitogen-activated protein kinase kinase kinase kinase 2 (Homo sapiens) (UniProt Q12851).
T5 sequence (whole entry): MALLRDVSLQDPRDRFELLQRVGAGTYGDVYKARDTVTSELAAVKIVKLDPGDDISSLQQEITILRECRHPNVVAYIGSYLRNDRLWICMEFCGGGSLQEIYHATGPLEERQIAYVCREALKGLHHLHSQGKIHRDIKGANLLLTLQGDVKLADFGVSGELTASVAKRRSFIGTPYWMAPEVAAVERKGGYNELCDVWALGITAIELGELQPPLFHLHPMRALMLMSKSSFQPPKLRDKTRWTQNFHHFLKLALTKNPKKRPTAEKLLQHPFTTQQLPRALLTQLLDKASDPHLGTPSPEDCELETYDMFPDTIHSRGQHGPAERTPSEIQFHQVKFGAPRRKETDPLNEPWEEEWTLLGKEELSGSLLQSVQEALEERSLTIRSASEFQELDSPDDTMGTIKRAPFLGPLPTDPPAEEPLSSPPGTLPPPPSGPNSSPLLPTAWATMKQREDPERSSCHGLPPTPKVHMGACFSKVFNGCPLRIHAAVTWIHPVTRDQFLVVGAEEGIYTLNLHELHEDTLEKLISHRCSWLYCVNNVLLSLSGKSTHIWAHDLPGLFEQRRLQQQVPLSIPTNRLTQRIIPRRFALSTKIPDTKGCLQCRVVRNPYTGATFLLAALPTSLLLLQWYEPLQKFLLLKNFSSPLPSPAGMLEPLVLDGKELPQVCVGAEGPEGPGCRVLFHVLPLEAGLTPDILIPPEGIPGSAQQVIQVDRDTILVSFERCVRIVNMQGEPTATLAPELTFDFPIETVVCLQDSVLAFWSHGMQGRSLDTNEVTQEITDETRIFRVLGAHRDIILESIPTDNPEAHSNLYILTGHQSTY
The note with it: at 0.1 µM.

The target in test [19] is T5, Mitogen-activated protein kinase kinase kinase kinase 2 (Homo sapiens). Particulars: at 1 µM.
Test [20] deals with Mitogen-activated protein kinase kinase kinase kinase 4 (Homo sapiens) (UniProt O95819). The note with it: at 0.1 µM.

Non-receptor tyrosine-protein kinase TYK2 (Homo sapiens), sequence (P29597 whole entry): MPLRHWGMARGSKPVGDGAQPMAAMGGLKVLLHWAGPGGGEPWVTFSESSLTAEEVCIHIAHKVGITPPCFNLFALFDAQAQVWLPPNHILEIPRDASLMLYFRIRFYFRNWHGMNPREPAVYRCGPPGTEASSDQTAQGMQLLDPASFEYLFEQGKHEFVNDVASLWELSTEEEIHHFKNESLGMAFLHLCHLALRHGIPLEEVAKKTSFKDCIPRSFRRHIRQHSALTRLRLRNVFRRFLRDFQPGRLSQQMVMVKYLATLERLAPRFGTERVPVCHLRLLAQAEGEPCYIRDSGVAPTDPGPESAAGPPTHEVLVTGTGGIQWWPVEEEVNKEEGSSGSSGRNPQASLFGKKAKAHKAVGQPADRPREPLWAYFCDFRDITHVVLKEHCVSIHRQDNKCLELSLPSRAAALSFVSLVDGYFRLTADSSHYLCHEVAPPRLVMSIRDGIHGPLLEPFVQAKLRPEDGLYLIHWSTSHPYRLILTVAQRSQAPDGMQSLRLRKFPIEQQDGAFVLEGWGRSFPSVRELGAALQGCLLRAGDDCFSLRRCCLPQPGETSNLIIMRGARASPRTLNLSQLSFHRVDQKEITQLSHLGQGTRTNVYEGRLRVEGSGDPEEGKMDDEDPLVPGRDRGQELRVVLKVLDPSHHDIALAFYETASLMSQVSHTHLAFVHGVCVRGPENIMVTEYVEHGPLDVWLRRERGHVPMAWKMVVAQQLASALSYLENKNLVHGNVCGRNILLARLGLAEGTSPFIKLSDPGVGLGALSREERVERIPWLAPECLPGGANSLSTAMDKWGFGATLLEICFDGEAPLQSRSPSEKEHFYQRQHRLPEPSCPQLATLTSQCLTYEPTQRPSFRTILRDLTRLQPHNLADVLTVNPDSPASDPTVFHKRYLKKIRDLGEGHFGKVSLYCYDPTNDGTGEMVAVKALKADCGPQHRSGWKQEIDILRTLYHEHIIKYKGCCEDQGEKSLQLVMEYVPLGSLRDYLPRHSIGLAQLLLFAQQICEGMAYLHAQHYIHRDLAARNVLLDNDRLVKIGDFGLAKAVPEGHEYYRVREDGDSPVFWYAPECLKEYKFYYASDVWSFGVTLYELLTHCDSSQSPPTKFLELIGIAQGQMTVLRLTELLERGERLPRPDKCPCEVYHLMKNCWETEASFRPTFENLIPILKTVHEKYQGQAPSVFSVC
NT-3 growth factor receptor (Homo sapiens), sequence (Q16288 32-839 limits assumed): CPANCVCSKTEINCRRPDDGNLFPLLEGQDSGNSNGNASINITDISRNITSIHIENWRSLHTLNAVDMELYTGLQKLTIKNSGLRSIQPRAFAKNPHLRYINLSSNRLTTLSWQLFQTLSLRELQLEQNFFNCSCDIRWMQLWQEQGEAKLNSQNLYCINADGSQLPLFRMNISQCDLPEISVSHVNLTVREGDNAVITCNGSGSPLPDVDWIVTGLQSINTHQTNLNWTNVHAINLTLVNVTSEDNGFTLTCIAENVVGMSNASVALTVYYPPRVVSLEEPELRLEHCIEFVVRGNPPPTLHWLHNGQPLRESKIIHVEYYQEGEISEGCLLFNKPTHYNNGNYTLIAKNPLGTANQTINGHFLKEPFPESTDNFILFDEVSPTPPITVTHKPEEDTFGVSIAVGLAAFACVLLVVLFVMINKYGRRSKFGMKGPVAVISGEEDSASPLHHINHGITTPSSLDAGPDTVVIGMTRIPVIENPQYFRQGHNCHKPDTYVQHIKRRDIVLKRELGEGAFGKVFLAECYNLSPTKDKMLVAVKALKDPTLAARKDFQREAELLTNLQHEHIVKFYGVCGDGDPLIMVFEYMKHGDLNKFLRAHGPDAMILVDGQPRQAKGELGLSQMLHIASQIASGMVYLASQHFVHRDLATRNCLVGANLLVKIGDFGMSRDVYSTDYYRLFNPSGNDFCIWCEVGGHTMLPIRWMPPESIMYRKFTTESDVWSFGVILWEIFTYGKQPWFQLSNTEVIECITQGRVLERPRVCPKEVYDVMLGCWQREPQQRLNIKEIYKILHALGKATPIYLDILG
BDNF/NT-3 growth factors receptor (Homo sapiens), sequence (Q16620 32-822 limits assumed): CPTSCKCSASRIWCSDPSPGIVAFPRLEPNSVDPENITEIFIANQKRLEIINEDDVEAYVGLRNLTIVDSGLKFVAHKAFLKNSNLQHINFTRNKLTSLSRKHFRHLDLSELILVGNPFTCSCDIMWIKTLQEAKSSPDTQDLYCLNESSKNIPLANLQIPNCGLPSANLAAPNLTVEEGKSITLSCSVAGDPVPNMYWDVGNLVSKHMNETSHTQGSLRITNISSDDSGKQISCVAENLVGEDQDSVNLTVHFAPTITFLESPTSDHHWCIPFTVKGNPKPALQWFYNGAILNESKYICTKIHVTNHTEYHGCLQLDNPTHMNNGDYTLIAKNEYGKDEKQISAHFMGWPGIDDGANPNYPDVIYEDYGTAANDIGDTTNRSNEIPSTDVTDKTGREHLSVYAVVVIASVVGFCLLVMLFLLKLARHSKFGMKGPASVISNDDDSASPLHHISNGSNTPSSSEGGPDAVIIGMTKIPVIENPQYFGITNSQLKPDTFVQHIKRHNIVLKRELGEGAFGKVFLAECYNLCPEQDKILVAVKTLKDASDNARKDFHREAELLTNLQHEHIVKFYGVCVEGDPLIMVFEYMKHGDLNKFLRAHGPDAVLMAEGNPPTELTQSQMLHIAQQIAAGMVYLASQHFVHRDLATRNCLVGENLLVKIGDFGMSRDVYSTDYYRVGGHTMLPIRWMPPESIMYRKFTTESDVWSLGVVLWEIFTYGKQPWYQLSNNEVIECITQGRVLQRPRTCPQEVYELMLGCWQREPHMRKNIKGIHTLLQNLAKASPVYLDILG
High affinity nerve growth factor receptor (Homo sapiens), sequence (P04629 33-796 limits assumed): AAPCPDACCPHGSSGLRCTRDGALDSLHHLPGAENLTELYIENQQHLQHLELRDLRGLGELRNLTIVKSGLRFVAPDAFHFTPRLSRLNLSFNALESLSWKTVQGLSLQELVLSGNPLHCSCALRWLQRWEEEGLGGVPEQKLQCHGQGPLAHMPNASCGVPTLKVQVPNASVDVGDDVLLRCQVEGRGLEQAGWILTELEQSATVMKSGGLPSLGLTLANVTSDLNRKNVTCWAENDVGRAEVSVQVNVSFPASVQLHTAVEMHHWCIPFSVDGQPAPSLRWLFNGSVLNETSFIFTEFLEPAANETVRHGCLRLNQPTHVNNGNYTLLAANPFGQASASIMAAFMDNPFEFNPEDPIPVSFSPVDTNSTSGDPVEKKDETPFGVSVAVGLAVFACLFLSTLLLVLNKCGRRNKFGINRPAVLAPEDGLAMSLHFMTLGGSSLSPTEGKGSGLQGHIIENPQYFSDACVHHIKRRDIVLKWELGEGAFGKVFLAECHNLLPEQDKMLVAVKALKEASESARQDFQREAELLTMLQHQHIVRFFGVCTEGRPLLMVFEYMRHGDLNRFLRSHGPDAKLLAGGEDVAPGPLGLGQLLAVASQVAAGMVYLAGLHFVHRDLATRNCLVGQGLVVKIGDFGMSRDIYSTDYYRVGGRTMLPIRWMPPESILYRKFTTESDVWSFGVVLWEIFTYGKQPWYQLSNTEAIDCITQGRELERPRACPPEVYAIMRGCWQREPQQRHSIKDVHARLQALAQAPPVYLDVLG

As for `NS(=O)(=O)c1ccc(N/N=C2\C(=O)Nc3ccc4ncccc4c32)cc1`, the inhibition in test [1] is 50.4%; in test [2] it was 21.5%; in test [3], 72%; in [4], 26.7%; in [5] it was 78.5%; in test [6] it was 5.15%. Besides, the inhibition amounted to 26.9% in test [7]; 7.29% in test [8]; 67.6% in [9]; 27.3% in test [10]; 91.8% in [11]; 20% in test [12]. Moreover, the inhibition came to 67.9% in [13]; 15.8% in test [14]; 91.9% in [15]; 4.44% in test [16]; 13.1% in test [17]; 11.7% in test [18]. Moreover, the inhibition amounted to 49.8% in [19] and 44.4% in test [20].
In the case of `CN1CCC(n2cnc(-c3ccc(F)cc3)c2-c2ccnc(Nc3ccccc3)n2)CC1`, the inhibition in test [1] was 1.74%; in [2], 0.31%; in test [3], 1.95%; in test [4] it was 1.52%; in [5] it was 3.75%; in [6] it was 3.25%. Besides, the inhibition in [7] stood at 5.32%; in [8], 1.84%; in test [9], 8.53%; in [10], 2.13%; in test [11], 5.7%; in test [12], 3.55%. The inhibition is 3.9% in test [13]; 0.71% in test [14]; -2.98% in test [15]; 2.62% in test [16]; 8.59% in test [17]; 1.51% in [18]. The inhibition in test [19] turned out to be 10.3%; in test [20], 4.88%.
In the case of `Cc1ccc(O)cc1Nc1ccnc2cc(-c3ccccn3)ccc12`, the inhibition in test [1] came out at 4.34%; in test [2] it was 1.78%; in [3] it was 2.4%; in test [4] it was 3.76%; in test [5], 4.64%; in [6], 42%. Moreover, the inhibition was 82.3% in test [7]; -4.79% in [8]; 7.97% in test [9]; 2.82% in test [10]; 17.7% in test [11]; 9.57% in test [12]. The inhibition in test [13] came out at 43.9%; in test [14] it was 6.76%; in test [15], 60.6%; in [16], 11.1%; in test [17], 47.6%; in [18] it was 3.74%. Further, the inhibition was 26.4% in [19] and 26.7% in test [20].
Consider `CCn1cc(-c2ccnc3[nH]ccc23)c(-c2cccc(NC(=O)Nc3ccc(OCc4ccccc4)cc3)c2)n1`, for which the inhibition is -2.6% in test [1]; -2.42% in [2]; -0.53% in test [3]; -0.62% in test [4]; 8.83% in test [5]; -1.03% in test [6]. Moreover, the inhibition in test [7] is 1.79%; in test [8], 0.94%; in test [9] it was 3.41%; in test [10] it was 2.05%; in [11], 7.41%; in test [12], 2.62%. Further, the inhibition is 14.1% in [13]; 0.13% in [14]; 19.5% in [15]; 2.56% in test [16]; 7.07% in test [17]; 0.73% in [18]. Besides, the inhibition was 10.4% in test [19] and 1.57% in test [20].

As a reminder, the inhibition is the change of the read-out against control, counted positive when it falls.
